Assay results from PubChem BioAssay (NCI).
This is part of a sample that, as a whole, favours compounds with a hit. Of some 79,000 tested, about 15% had one in any assay. The source made the active and inactive calls. Rule as the data show it: active = growth inhibition above about 70%; inactive = the rest.

Legend:
[1] = NCI Yeast Anticancer Drug Screen. Data for the rad50 strain (AID 155);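 also: 0% = growth of vehicle-only cultures of the same strain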; details: S. cerevisiae rad50 strain growth inhibition; at 50.0 µM; active compounds read high
Summary of the method: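 Inhibition values express reduced yeast growth in compound-treated cultures relative to vehicle-treated controls.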

[2] = NCI Yeast Anticancer Drug Screen. Data for the mec2-1 strain (AID 157); details: S. cerevisiae mec2-1 strain, at 50.0 µM, active compounds read high
Summary of the method: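 Mutant yeast (mec2-1) grown with compound; growth inhibition relative to vehicle control reported.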

[3] = NCI Yeast Anticancer Drug Screen. Data for the sgs1 mgt1 strain (AID 161);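 also: 0% = growth of cultures given vehicle only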; details: S. cerevisiae sgs1 mgt1 strain, at 50.0 µM, active compounds read high
Summary of the method: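 Yeast cells carrying a defined DNA-repair defect were exposed to test compounds. Growth inhibition was measured relative to vehicle-treated controls.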

[4] = NCI Yeast Anticancer Drug Screen. Data for the cln2 rad14 strain (AID 165);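 also: 0% = growth equal to vehicle treated cultures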; details: S. cerevisiae cln2 rad14 strain, at 50.0 µM, active compounds read high
Summary of the method: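 Readout is yeast growth inhibition versus vehicle-treated controls, using a strain with cln2 and rad14 alterations exposed to compound.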

[5] = NCI Yeast Anticancer Drug Screen. Data for the bub3 strain (AID 167); details: S. cerevisiae bub3 mutant strain, at 50.0 µM, active compounds read high
Summary of the method: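 Steps: expose the mutant yeast strain to compound; grow alongside vehicle-treated cultures; measure growth; express inhibition against the vehicle cultures.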

[6] = NCI Yeast Anticancer Drug Screen. Data for the mlh1 rad18 strain (AID 175); details: S. cerevisiae mlh1 rad18 strain growth inhibition; at 50.0 µM; active compounds read high
Summary of the method: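 Genetically defined yeast (DNA repair-deficient) exposed to compounds; growth inhibition determined relative to vehicle.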

Measured: growth inhibition

CCN(CC)c1c(C)nnn1C1OC(COC(C)=O)C(OC(C)=O)C(OC(C)=O)C1OC(C)=O (stereo unspecified)
inactive: [1] -0.8% | [2] -10.9% | [3] -19.9% | [4] 3.15% | [5] 11.8% | [6] -12%

COc1cc(N(CCC#N)CCC#N)ccc1/C(N=Nc1ccccc1)=N/NC(=O)c1cc(Br)ccc1O
inactive: [1] 31.4% | [2] 37.1% | [3] 44.2% | [4] 3.3% | [5] 35.9% | [6] 21.4%

C/C(=N\N)c1ccc(-c2ccccc2)cc1
inactive: [1] 10.6% | [2] 8.9% | [3] 6.45% | [4] -32.8% | [5] -30.7% | [6] -5.4%

C=CCCCCCCCCC(=O)OC1CCCCC1
inactive: [1] -9.25% | [2] 0.2% | [3] 11.1% | [4] -23.1% | [5] 15.4% | [6] 6.15%

OC1c2ccccc2CC12Cc1ccccc1C2 (stereo unspecified)
inactive: [1] 36.1% | [2] 38.5% | [3] 37.3% | [4] 23.5% | [5] 26.6% | [6] 13.8%

Cc1ccc(S(=O)(=O)OCC(c2ccc(Cl)cc2)c2ccccc2Cl)cc1 (stereo unspecified)
inactive: [1] 14.6% | [2] 1.9% | [3] 3.6% | [4] 11.4% | [5] -1.15% | [6] 1.85%

Cc1ccc(C(=O)c2c(C)cccc2C(=O)O)c(C)c1
inactive: [1] -0.95% | [2] -2.1% | [3] 8.45% | [4] 12.6% | [5] -3.85% | [6] 29.4%

CC(=O)OCc1c(COC(C)=O)c(-c2ccc(Cl)c(Cl)c2)n2c1CCC2
inactive: [1] 14.8% | [2] -17.1% | [3] 3.2% | [4] 16.7% | [5] -21.3% | [6] 13.2%

CS(=O)(=O)OC1COC(c2ccccc2)OC1C1OC(c2ccccc2)OCC1OS(C)(=O)=O (stereo unspecified)
inactive: [1] -26.7% | [2] -3.85% | [3] -31.9% | [4] -4% | [5] -0.9% | [6] -7.25%

O=C(O)CC(O)c1ccccc1 (stereo unspecified)
inactive: [1] 30.8% | [2] 13.6% | [3] 16.6% | [4] 17.1% | [5] -0.95% | [6] 18.6%

CCC(Cl)COP(=O)(CC(Cl)CC)OC(C)P(=O)(OCC(Cl)CC)OCC(Cl)CC (stereo unspecified)
active: [1] 98% | [2] 98.3% | [3] 98.7% | [4] 97.5% | [5] 97.2% | [6] 98.4%

O=c1ccc2cc3c(cc2[nH]1)OCO3
inactive: [1] 2.5% | [2] -1.25% | [3] -4.2% | [4] -39.5% | [5] -9.2% | [6] 7.05%

COC(=O)Nc1cccc(NC(=O)C(=O)O)c1
inactive: [1] -0.1% | [2] 3.75% | [3] -0.95% | [4] -29.4% | [5] -4.7% | [6] -0.9%

O=C(Nc1ccc([N+](=O)[O-])cc1)OC1CCS(=O)(=O)C1 (stereo unspecified)
inactive: [1] -0.2% | [2] 6.15% | [3] -3.65% | [4] 13.7% | [5] 8.6% | [6] -1.65%

Cc1nc(-c2nc(C)c(C(=O)NN(C)C)s2)sc1C(=O)NN(C)C
inactive: [1] 28.4% | [2] -7.8% | [3] 23.2% | [4] 23.7% | [5] 3.1% | [6] 22%

COC(=O)c1cc(C)ccc1/C=C1\Cc2c(C)cc(C)cc2C1=O
inactive: [1] -12.2% | [2] -25.8% | [3] -6.85% | [4] -30.6% | [5] -46.1% | [6] -39.6%

COc1ccc2c(c1)-c1cc(OC)ccc1C2c1ccccc1
inactive: [1] -1.1% | [2] -9.15% | [3] -7.6% | [4] -57.5% | [5] 5.15% | [6] -7.25%

C[Si](C)(OCCS(=O)(=O)O)C1S(=O)(=O)OCCOS1(=O)=O
inactive: [1] -18.7% | [2] -21.4% | [3] -12.9% | [4] 8.6% | [5] -16.8% | [6] -18.4%

NC(=O)c1nc2ccccc2nc1Nc1ccc(Cl)cc1Cl
inactive: [1] 29% | [2] 10.2% | [3] 7.55% | [4] -0.9% | [5] 13% | [6] 23.2%

CC(C)(C)[Si](C)(C)OC1CCOC1(O)c1ccccn1 (stereo unspecified)
inactive: [1] 5.75% | [2] 0.65% | [3] 29.6% | [4] 37.1% | [5] 35.8% | [6] -8.2%

COC(=O)c1c2c(cc3c1CC1(Cc4cc5c(cc4C1)CCCC5)C3)CCCC2
inactive: [1] -6.3% | [2] -16.4% | [3] -21.9% | [4] 12.3% | [5] -5.8% | [6] 7.35%
